Assays:
Assay in all cases: log2 ratio of Biotin-Ahx-Ub-VS probe labelling (fragment/DMSO); higher = less target engagement (more negative = stronger competition), active = hit call of the paper (q ≤ 0.05, log2 ratio ≤ -1)
Details in all cases: compound concentration: 200 uM; treatment time: 3 h
USP19 = biological target: T1, USP19 (UniProt O94966)
T1 sequence (whole entry): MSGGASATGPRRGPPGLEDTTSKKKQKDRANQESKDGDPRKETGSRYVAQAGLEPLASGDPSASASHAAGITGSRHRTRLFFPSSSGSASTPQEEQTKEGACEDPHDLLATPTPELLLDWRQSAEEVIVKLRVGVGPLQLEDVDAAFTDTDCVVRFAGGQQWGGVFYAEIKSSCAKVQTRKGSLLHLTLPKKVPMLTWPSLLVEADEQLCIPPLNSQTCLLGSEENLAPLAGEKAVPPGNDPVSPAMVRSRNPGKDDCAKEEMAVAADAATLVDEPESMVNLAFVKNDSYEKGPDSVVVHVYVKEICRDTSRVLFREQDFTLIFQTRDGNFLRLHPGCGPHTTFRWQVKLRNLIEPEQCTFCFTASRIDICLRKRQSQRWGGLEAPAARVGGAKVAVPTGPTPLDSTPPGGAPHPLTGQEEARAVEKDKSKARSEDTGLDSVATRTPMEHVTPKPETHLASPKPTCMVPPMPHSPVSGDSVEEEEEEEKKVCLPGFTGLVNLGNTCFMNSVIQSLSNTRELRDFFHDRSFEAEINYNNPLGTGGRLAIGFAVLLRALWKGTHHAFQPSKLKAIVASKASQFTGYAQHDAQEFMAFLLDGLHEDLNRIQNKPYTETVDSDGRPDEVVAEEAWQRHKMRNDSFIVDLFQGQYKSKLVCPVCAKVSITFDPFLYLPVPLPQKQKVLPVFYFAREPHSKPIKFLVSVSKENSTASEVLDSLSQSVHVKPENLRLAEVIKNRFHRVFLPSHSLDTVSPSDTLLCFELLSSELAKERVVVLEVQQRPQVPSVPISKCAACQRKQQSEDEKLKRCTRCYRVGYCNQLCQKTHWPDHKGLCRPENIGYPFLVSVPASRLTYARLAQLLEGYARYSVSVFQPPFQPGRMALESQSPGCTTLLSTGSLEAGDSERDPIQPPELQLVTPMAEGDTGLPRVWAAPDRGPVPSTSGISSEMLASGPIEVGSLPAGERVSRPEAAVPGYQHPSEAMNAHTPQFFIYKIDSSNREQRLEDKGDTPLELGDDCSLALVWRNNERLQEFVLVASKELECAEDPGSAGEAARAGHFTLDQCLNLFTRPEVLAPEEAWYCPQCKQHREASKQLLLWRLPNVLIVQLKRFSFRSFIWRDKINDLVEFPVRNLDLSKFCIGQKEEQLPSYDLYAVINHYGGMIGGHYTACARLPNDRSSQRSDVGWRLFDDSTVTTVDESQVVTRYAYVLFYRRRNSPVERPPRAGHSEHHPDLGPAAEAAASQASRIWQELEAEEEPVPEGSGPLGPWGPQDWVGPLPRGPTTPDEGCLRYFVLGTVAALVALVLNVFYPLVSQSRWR
In short: (§1)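 HEK293T lysate, 495 µg per sample in Tris/CHAPS/IGEPAL buffer with protease inhibitors, was treated in triplicate with fragment at 200 µM or vehicle for 3 h and then with Biotin-Ahx-Ub-VS at 0.5 µM final for 1 h. Labelled DUBs were NeutrAvidin-enriched, digested with LysC and trypsin, and run by diaPASEF LC-MS/MS. Spectronaut label-free quantities were global-median-normalised, and values are average log2 fragment/vehicle ratios by unpaired t-test on proteins with ≥2 unique peptides.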

USP22 = biological target: T2, USP22 (UniProt Q9UPT9)
T2 sequence (whole entry): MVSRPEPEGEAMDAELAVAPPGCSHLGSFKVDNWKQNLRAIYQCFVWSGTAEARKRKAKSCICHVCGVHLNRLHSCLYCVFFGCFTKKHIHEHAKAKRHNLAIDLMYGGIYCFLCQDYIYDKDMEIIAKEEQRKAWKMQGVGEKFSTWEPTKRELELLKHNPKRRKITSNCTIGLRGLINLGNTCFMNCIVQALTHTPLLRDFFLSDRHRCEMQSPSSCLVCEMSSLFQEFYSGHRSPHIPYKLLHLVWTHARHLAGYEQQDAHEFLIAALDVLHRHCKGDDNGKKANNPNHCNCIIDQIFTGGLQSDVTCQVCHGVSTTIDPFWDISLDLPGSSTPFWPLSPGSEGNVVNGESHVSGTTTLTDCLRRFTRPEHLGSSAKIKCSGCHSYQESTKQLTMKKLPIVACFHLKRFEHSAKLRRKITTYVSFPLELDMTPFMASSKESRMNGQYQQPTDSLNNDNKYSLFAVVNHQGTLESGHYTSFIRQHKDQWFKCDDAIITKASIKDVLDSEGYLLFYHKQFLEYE
In short: as §1

USP24 = USP24 (UniProt Q9UPU5)
Chain of USP24 (Q9UPU5 whole entry): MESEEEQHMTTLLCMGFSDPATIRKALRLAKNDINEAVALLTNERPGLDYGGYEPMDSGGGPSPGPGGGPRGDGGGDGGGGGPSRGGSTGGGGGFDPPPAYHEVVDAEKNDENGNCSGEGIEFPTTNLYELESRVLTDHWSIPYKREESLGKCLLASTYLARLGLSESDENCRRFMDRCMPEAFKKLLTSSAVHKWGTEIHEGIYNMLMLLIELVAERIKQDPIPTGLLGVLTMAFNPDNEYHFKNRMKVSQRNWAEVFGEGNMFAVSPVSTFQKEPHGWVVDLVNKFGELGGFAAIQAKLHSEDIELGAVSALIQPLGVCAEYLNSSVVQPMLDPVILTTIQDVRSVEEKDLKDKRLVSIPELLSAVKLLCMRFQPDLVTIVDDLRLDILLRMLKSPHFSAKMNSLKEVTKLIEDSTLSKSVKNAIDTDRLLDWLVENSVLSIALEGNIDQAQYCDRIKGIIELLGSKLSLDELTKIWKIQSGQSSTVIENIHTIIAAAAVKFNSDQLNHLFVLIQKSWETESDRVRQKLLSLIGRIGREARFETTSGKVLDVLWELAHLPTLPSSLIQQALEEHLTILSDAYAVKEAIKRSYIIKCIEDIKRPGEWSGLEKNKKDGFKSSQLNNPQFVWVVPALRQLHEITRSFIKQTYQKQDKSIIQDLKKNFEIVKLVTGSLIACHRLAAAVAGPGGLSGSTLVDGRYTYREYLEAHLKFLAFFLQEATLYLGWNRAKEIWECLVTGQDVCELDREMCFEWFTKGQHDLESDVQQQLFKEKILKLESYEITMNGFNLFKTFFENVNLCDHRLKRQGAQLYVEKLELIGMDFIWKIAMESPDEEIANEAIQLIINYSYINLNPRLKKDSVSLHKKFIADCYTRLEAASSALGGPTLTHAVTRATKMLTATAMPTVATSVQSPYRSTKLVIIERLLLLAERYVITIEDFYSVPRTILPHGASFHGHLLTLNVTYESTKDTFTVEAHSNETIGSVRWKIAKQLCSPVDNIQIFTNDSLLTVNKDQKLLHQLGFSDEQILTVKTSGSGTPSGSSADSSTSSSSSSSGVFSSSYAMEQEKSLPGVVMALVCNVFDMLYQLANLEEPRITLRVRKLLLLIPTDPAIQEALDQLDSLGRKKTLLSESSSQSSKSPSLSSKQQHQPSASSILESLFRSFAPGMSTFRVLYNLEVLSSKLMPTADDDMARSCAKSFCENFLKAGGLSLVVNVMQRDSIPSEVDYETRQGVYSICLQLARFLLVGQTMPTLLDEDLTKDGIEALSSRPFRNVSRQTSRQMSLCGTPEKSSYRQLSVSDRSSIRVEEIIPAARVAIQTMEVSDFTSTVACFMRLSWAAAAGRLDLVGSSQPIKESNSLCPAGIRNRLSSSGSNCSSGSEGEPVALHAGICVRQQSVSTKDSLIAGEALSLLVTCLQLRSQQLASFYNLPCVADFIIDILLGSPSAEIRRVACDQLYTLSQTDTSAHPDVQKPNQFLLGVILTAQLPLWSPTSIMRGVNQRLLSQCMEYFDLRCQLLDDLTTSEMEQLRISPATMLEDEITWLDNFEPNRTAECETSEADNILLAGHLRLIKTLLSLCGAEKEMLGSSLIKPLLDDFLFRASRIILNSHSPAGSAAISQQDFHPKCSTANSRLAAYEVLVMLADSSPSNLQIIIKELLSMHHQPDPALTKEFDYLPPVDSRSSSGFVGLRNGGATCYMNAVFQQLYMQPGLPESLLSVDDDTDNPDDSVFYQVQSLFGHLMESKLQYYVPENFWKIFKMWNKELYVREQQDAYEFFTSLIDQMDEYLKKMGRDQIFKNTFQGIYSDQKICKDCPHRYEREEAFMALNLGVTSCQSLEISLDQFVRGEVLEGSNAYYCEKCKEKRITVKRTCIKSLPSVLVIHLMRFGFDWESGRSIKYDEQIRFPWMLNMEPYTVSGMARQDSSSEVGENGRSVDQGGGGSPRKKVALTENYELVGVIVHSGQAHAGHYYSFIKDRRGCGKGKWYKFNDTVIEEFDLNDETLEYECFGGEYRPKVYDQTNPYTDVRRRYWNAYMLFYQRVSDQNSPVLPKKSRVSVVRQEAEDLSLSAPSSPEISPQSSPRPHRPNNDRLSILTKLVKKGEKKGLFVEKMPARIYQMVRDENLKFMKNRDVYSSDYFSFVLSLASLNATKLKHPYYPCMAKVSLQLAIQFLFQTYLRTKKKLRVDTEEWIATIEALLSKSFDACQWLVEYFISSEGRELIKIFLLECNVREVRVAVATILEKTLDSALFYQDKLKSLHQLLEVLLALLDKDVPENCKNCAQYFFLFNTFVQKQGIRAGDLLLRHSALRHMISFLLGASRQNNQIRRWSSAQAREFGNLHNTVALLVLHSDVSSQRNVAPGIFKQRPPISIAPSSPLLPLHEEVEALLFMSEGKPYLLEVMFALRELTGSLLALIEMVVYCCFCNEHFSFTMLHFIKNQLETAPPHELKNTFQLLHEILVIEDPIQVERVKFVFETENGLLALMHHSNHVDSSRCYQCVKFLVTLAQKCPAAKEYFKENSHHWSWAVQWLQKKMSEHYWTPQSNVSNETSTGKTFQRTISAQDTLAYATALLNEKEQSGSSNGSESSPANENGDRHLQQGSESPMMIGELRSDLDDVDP
In short: as §1

USP25 = biological target: T3, USP25 (UniProt Q9UHP3)
T3 sequence (whole entry): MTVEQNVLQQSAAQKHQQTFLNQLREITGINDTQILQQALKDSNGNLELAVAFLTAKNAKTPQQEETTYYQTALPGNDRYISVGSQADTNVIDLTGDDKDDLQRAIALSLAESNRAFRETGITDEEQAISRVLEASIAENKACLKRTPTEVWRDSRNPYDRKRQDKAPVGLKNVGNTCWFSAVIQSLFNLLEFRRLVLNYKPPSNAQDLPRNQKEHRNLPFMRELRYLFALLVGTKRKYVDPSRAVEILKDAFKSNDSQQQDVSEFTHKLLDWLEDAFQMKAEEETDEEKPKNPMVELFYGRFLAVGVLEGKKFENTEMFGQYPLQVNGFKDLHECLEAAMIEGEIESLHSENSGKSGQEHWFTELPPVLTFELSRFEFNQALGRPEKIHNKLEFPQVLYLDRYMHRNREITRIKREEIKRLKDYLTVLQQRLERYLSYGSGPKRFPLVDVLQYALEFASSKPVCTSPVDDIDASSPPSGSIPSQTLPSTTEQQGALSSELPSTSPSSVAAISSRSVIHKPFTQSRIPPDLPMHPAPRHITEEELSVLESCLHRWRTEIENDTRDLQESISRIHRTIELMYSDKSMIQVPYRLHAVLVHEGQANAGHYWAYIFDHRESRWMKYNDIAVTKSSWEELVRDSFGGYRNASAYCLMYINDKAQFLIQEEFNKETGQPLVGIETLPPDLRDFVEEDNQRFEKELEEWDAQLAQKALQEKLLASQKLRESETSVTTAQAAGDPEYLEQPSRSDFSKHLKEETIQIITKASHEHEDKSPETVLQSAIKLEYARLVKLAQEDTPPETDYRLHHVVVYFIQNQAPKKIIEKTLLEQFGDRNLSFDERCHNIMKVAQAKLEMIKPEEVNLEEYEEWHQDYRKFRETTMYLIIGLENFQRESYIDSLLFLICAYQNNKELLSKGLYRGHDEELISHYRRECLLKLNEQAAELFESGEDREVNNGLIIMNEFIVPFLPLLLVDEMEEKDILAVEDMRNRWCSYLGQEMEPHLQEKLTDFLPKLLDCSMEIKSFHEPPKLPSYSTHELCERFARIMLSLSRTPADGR
In short: as §1

USP28 = biological target: T4, USP28 (UniProt Q96RU2)
T4 sequence (whole entry): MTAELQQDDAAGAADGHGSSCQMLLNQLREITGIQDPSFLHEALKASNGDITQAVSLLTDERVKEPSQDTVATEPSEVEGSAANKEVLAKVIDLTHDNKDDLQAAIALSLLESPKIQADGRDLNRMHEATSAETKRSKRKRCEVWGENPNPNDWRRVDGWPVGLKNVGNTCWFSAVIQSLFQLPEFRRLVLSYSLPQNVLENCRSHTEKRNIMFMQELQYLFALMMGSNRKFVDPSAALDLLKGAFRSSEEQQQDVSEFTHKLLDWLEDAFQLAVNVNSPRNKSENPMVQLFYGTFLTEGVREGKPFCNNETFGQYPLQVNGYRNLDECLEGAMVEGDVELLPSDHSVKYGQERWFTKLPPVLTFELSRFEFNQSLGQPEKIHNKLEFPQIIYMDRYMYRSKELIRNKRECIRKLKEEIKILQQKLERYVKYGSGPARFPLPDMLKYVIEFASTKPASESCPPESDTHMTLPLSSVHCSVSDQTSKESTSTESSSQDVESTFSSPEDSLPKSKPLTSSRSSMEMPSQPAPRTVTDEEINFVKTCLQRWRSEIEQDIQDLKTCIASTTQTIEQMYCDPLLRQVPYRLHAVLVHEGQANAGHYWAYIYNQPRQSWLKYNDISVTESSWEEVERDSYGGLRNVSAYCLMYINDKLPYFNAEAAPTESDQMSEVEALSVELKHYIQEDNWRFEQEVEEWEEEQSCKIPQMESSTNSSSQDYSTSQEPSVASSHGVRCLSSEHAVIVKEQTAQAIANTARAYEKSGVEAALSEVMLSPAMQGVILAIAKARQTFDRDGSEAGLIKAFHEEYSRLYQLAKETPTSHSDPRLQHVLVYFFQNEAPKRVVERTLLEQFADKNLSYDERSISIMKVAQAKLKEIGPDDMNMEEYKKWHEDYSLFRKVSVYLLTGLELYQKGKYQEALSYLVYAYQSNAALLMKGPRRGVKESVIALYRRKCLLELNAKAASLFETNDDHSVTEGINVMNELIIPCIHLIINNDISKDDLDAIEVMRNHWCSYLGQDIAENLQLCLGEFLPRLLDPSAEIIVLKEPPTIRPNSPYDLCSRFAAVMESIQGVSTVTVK
In short: as §1

Measured: log2 ratio of Biotin-Ahx-Ub-VS probe labelling

Cc1ccccc1C1(CNC(=O)CCl)CCOCC1
inactive: USP19 -0.115 | USP22 -0.0958 | USP24 -0.178 | USP25 -0.264 | USP28 -0.284
